Experimental data as given in PubChem BioAssay.
Values joined by “and” are separate entries in the source; they are usually repeats but may differ in a detail not shown here. Identical values can stand only once. Active and inactive are the calls of the source.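 How the source made its calls, unless noted: active means mean z-score across replicates of 1.96 or higher in either the MELAS or the Rieske mutant cell line; inactive means the rest.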

assay: phospholipid biosynthesis inhibitors in animal cells, primary screen, cell-based, LOPAC library, screen 4 (AID 1347384; call rule not given here); conditions: phospholipid biosynthesis inhibition screen, at 10 µM

| SMILES | outcome |
| --- | --- |
| Nc1c[n+](N2CCOCC2)no1 | inactive |
| O=P(O)(O)C(Cl)(Cl)P(=O)(O)O | inactive |
| CCC1C(=O)OCC1Cc1cncn1C (stereo not given) | inactive |
| O=C1NCN(c2ccccc2)C12CCN(CCCC(c1ccc(F)cc1)c1ccc(F)cc1)CC2 | inactive |

assay: survival rescue of mitochondrial mutant cells in low glucose, primary screen, MELAS cybrids, Rieske KO mouse fibroblasts, CellTiter-Glo (AID 1508586); conditions: MELAS cybrid survival, CellTiter-Glo 48 h, stronger effect = higher value;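 further: z relative to plate mean and SD of compound and empty wells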

| SMILES | z-score |
| --- | --- |
| O=C1NCCN1CCN1CCC(c2cn(-c3ccc(F)cc3)c3ccc(Cl)cc23)CC1 | -0.903 (inactive) |
| CC(CN(C)C)C(C)(O)Cc1ccc(Cl)cc1 (stereo not given) | 0.453 (inactive) |
| O=C(OCCOCCO)c1ccccc1Nc1cccc(C(F)(F)F)c1 | 0.681 (inactive) |
| CCOC(=O)[C@@](C)(N)Cc1ccc(O)c(O)c1 | -1.64 (inactive) |
| CCCCC(O)c1ccccc1 (stereo not given) | 0.247 (inactive) |
| Cn1c(=O)c2c(ncn2CC(=O)O)n(C)c1=O | 0.592 (inactive) |
| O=P(O)(O)C(Cl)(Cl)P(=O)(O)O | 0.218 (inactive) |
| NC(=O)C(c1ccccc1)(c1ccccc1)[C@@H]1CCN(CCc2ccc3c(c2)CCO3)C1 | -1.84 (inactive) |
| NCCNCCNCCNCCN | -0.618 (inactive) |
| Cc1cccn2c(=O)c(-c3nnn[nH]3)cnc12 | 0.721 (inactive) |
| CCOCCn1c(N2CCCN(C)CC2)nc2ccccc21 | 0.35 (inactive) |
| O=C1NCN(c2ccccc2)C12CCN(CCCC(c1ccc(F)cc1)c1ccc(F)cc1)CC2 | -1.7 (inactive) and 0.321 (inactive) |
| CCN(CC)C(=O)Nc1ccc(OCC(O)CNC(C)(C)C)c(C(C)=O)c1 (stereo not given) | 1.68 (inactive) |
| CN(C)CCOC1=Cc2ccccc2Sc2ccc(Cl)cc21 | 0.153 (inactive) |
| C[C@]1(Cn2ccnn2)[C@H](C(=O)O)N2C(=O)C[C@H]2S1(=O)=O | -0.126 (inactive) |
| N#Cc1cc(NC(=O)C(=O)O)c(Cl)c(NC(=O)C(=O)O)c1 | -0.414 (inactive) |
| Clc1cc(Cl)c(OCC#CI)cc1Cl | -0.965 |
| CCOc1ccccc1OCC1CNCCO1 (stereo not given) | 0.538 (inactive) |

same assay, conditions: Rieske KO mouse fibroblast survival, CellTiter-Glo 72 h

| SMILES | z-score |
| --- | --- |
| O=C1NCCN1CCN1CCC(c2cn(-c3ccc(F)cc3)c3ccc(Cl)cc23)CC1 | 0.239 |
| CC(CN(C)C)C(C)(O)Cc1ccc(Cl)cc1 (stereo not given) | -0.0123 |
| O=C(OCCOCCO)c1ccccc1Nc1cccc(C(F)(F)F)c1 | 0.111 |
| CCOC(=O)[C@@](C)(N)Cc1ccc(O)c(O)c1 | -0.614 |
| CCCCC(O)c1ccccc1 (stereo not given) | 0.0374 |
| Cn1c(=O)c2c(ncn2CC(=O)O)n(C)c1=O | 0.00475 |
| O=P(O)(O)C(Cl)(Cl)P(=O)(O)O | -0.285 |
| NC(=O)C(c1ccccc1)(c1ccccc1)[C@@H]1CCN(CCc2ccc3c(c2)CCO3)C1 | -1.37 |
| NCCNCCNCCNCCN | 0.462 |
| Cc1cccn2c(=O)c(-c3nnn[nH]3)cnc12 | -0.0743 |
| CCOCCn1c(N2CCCN(C)CC2)nc2ccccc21 | -0.184 |
| O=C1NCN(c2ccccc2)C12CCN(CCCC(c1ccc(F)cc1)c1ccc(F)cc1)CC2 | 0.391 and -0.284 |
| CCN(CC)C(=O)Nc1ccc(OCC(O)CNC(C)(C)C)c(C(C)=O)c1 (stereo not given) | 0.098 |
| CN(C)CCOC1=Cc2ccccc2Sc2ccc(Cl)cc21 | 0.114 |
| C[C@]1(Cn2ccnn2)[C@H](C(=O)O)N2C(=O)C[C@H]2S1(=O)=O | -0.0503 |
| N#Cc1cc(NC(=O)C(=O)O)c(Cl)c(NC(=O)C(=O)O)c1 | -0.697 |
| Clc1cc(Cl)c(OCC#CI)cc1Cl | 8.41 |
| CCOc1ccccc1OCC1CNCCO1 (stereo not given) | -0.146 |
